# Test results as given in PubChem BioAssay AID430 (Sanford-Burnham Center for Chemical Genomics, 2006).
# The campaign covered roughly 63,000 compounds. About 1,100 (1.7%) were called active. Cut-off read from the data, not from the text of the source: active = cytotoxicity above about 50%; inactive = the rest. The list comes from a sample in which actives are over-represented; it also holds similar structures and randomly drawn compounds. Entries with a potency or affinity are not part of this list.
# Assay: cytotoxicity in HPDE-C7 cells, cell-based, fluorescence, HTS (AID 430);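 note: cells exposed to compound for 48 hours before viability readout; 0% = vehicle and 100% = reference cytotoxic drug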
# Conditions: HPDE-C7 pancreatic duct cells viability, at 10 µM, stronger effect = higher value
row,Structure (SMILES),cytotoxicity
1,COc1ccc(CC(NC(C)=O)C(=O)N2CCN(C(=O)Nc3ccc(Cl)cc3)CC2)cc1OC (stereo not drawn),4.9% (inactive)
2,CNc1ccccc1-c1nc2ccccc2n(C)c1=O,56.7% (active)
3,CCOC(=O)CN1C(=O)C(=O)c2cccc(C)c21,-46.9% (inactive)
4,Cc1cc(C)n(C(=O)CNC(=O)COc2ccccc2)n1,-2.7% (inactive)
5,O=C(CN(C1CCCCC1)S(=O)(=O)c1ccc(Cl)cc1)NCc1ccncc1,-8.9% (inactive)
6,COc1cccc(NC(=O)CNC(=O)c2ccc(F)cc2)c1,-1% (inactive)
7,CCOC(=O)N1CCN(C(=O)C2CCCN(S(C)(=O)=O)C2)CC1 (stereo not drawn),2.7% (inactive)
8,CCOC(=O)CS(=O)(=O)c1ccc2ccccc2c1,-10.2% (inactive)
9,COc1ccc(-c2cc(-c3cc(F)ccc3O)[nH]n2)cc1OC,8.9% (inactive)
10,CCOC(=O)c1ccc2c(c1)nc(SC/C(O)=C(\C#N)c1nc3ccccc3[nH]1)n2CC,16.2% (inactive)
11,CCN(C(=O)c1coc(=O)c(Br)c1)c1ccc2c(c1)OCO2,74.4% (active)
12,Brc1ccc(C2=Nn3c(nnc3-c3n[nH]c4c3CCC4)SC2)cc1,61.4% (active)
13,Cc1ccc(S(=O)(=O)N(CC(=O)O)Cc2ccccc2)cc1,-7.6% (inactive)
14,Cc1c2c(nc3nc4ccccc4n13)CC(C)(C)CC2=O,0.8% (inactive)
15,O=C(NCC1COCCO1)C1CCN(S(=O)(=O)c2ccccc2)CC1 (stereo not drawn),-6.9% (inactive)
16,CCCc1nc(N2CCCC2)c(C#N)c2c1CCCC2,51.6% (active)
17,COc1cccc(CN(Cc2cccnc2)S(=O)(=O)c2ccc(-n3cnnn3)c(C)c2)c1,4.5% (inactive)
18,O=C(Nc1nc(-c2cccnc2)cs1)c1ccc(S(=O)(=O)N2CCOCC2)cc1,-18.5% (inactive)
19,C1=C(CCNc2ncnc3nc[nH]c23)CCCC1,0% (inactive)
20,Cn1cc(C(=O)NCCN2CCN(c3cccc(Cl)c3)CC2)c2c3ccccc3n(C)c2c1=O,-12.1% (inactive)
21,Nc1nnc(SCc2ccc(F)cc2)s1,-16.7% (inactive)
22,COc1ccc(CCNc2c(C)c(C)nc3ncnn23)cc1,10% (inactive)
23,C=C(C)CSc1nnc(-c2ccccc2)n1N,-23.4% (inactive)
24,CCn1c2c(c3cc(Cl)ccc31)CCCC2=O,-0.8% (inactive)

row,Structure (SMILES),cytotoxicity
1,O=C(Cn1nnc(-c2cccc(C(F)(F)F)c2)n1)NC1CCCC1,8.5% (inactive)
2,CC(C)C1N(S(=O)(=O)c2ccccc2)CCN1S(=O)(=O)c1ccccc1,2% (inactive)
3,CCC(=O)Nc1c(C#N)c2nc3ccccc3nc2n1C1CCCCC1,2% (inactive)
4,CCOC(=O)C(C)Oc1cccc2c(=O)n(CC(=O)NCc3ccc4c(c3)OCO4)ccc12 (stereo not drawn),53% (active)
5,COC(=O)c1cccc(S(=O)(=O)N(Cc2ccco2)Cc2cc3ccc(OC)cc3[nH]c2=O)c1,-2.3% (inactive)
6,c1ccc(Nc2nc(N3CCCCC3)nc(N3CCNCC3)n2)cc1,71.8% (active)
7,c1ccc(Nc2ncnc3c2oc2ccccc23)cc1,-9.3% (inactive)
8,O=C(CSc1nnnn1C1CCCC1)N1CCN(C(=O)c2ccco2)CC1,-11.8% (inactive)
9,Cc1cccc(-c2nnn(CC/C(N)=N/O)n2)c1,2.8% (inactive)
10,CN1CCN(c2ncnc3c2[nH]c2ccc(F)cc23)CC1,6.4% (inactive)
11,CCOC(=O)c1c(O)c2c(n(Cc3ccco3)c1=O)CCCC2,-1.8% (inactive)
12,CCCc1[nH]nc2c1C(c1cc(OC)cc(OC)c1)C(C#N)=C(N)O2 (stereo not drawn),-4.3% (inactive)
13,CCOC(=O)N1CCN(c2ncnc3c2[nH]c2ccc(OC)cc23)CC1,-5% (inactive)
14,CNc1cc(C)nc(-n2nc(C)cc2C)n1,-0.2% (inactive)
15,Cc1nc(N2CCC(C)CC2)c2c(C)c(C(=O)O)sc2n1,-38.1% (inactive)
16,CC1(C)Oc2ccc3ccc(=O)oc3c2-c2cnoc21,-3.6% (inactive)
17,c1ccc(Cc2nnc3sc(Nc4ccccc4)nn23)cc1,3% (inactive)
18,COc1ccc(C(=O)C(c2ccccc2)N2CCOCC2)cc1 (stereo not drawn),-4.6% (inactive)
19,CCOc1ccccc1Oc1cn[nH]c1-c1ccc(OC)cc1O,51.7% (active)
20,Cn1c(-c2ccc3c(c2)OCO3)cnc1NCc1ccccc1,-1.6% (inactive)
21,CCOc1cc(C2C(C#N)=C(N)Oc3n[nH]c(CC)c32)ccc1OCCN1CCOCC1 (stereo not drawn),-1.8% (inactive)
22,Cc1ccc(C2NC(=O)c3ccccc3N2)s1 (stereo not drawn),55.9% (active)
23,CCN(CC)S(=O)(=O)c1ccc(-c2nnc(SCC(=O)Nc3ccc4c(c3)OCO4)o2)cc1,3.5% (inactive)
24,CSCC[C@@H](Nc1nc(-c2ccccc2)nc2c1oc1ccccc12)C(=O)O,7.2% (inactive)
